Compound activity from PubChem.
The entries come from a sample that favours hits as a whole.
KDM5B inh = KDM5B demethylase inhibition; AID 1347165; 220,000 compounds, 2.6% hits; Potency, µM (top dose mostly 57.7 µM), actives largely listed as inhibitors; Q9UGL1; KDM5B demethylase, FDH-coupled NADH fluorescence (FDH is formaldehyde dehydrogenase); active = well fitted inhibition curve with a large enough effect; also: nearly all actives have a fitted effect of over 70% in size
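qHTS format, multiple compound concentrations. Buffer 50 mM HEPES pH 7.5/0.01% Tween-20; 200 nM KDM5BΔAP final; 10 min compound preincubation; substrate-mix levels 12.5 µM peptide, 25 µM α-KG, 0.25 mM NAD⁺; 30 min RT; ΔRFU.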
A number is an active result; - = inactive.

SMILES	KDM5B inh
O=C(C1COc2ccccc2O1)N1CCN(c2cc(-c3ccc(Cl)cc3)[nH]n2)CC1 (stereo not given)	-
Cc1ccccc1C(=O)N1CCC(n2cc(-c3nc(-c4ccccc4)no3)nn2)C1 (stereo not given)	-
COc1ccc(C(=O)N2CCC3(CC2)COc2ccccc2C(=O)N3)cc1	-
CCn1cnnc1CC1CCN(C(=O)CCC(=O)n2nc(C)c3ccccc32)CC1	-
CC(C)c1noc(-c2cn(C3CCN(C(=O)c4cccc5[nH]ccc45)CC3)nn2)n1	28µM
Cn1nc(C(=O)Nc2ccc3c(c2)OCCO3)c2ccccc2c1=O	-
COC[C@@H]1CN(S(=O)(=O)c2ccccc2)C[C@H]1c1nc(C)no1	-
O=C(CCSc1ccc(F)c(F)c1)Nc1ccc(-n2cnnn2)cc1	-
CNC(=O)[C@@H]1CN(C(=O)COc2ccc(F)cc2)C[C@H]1CO	-
CC(=O)N1CCC(Cc2noc(-c3ccccc3)n2)C1 (stereo not given)	-
Cc1ccnn1CCC(=O)N1CC[C@H](N2CCN(C)CC2)[C@H](CCC(=O)O)C1	-
O=C(NC(=S)Nc1ccc(CN2CCOCC2)cc1)c1cccc(F)c1	-
O=C(C1CCN(C(=O)N2CC3CC(C2)[C@H]2CCCC(=O)N2C3)CC1)N1CCN(c2ccccn2)CC1 (stereo not given in full)	25µM
O=C(c1ccco1)N1CCN(/C=C/C(=O)C(F)(F)F)CC1	-
Cc1nc([C@@H]2CN(C(=O)c3sccc3C)C[C@H]2C(N)=O)n[nH]1	-
O=C(C1CCCCC1)N1CCCC2(COc3ccccc3[S+](=O)([O-])N2)C1 (stereo not given)	-
COc1ccc(-c2noc([C@@H]3CCCN3C(=O)Cc3ccc(F)cc3)n2)cc1	-
Cc1ccc(C)c(-c2[nH]ncc2CN2CCCC(CO)(CCc3ccccc3)C2)c1 (stereo not given)	-
CC(O)CNc1nc(-c2cccnc2)nc2ccccc12 (stereo not given)	-
COCC(=O)N[C@H]1CC[C@]2(C)CC[C@@H]([C@H](C)C(=O)N3CCCCC3)[C@H](O)[C@H]2[C@@H]1C	-
COc1ccc(Cl)cc1NC(=O)c1cc2c(s1)-c1ccccc1S(=O)(=O)C2	-
COc1cccc(/C=C/C(=O)c2ccc(C)cc2C)c1OC	-
COc1cccc(NC(=O)c2ccnc(-c3nnc4ccc(Nc5ccccc5)nn34)c2)c1	-
COc1ccc(-c2cc3c(=O)n(CCNC(=O)c4ccsc4)ccn3n2)cc1	22µM
CCOc1ccc(C2Cn3nnc(-c4nc(-c5ccc(SC)cc5)no4)c3CO2)cc1 (stereo not given)	-
SMILES	KDM5B inh
Cc1cccnc1C(=O)N[C@@H]1CN(Cc2ccccc2)C[C@H]1CN(C)C	-
COc1cccc(C(=O)NCCc2csc(-c3cccc(F)c3)n2)c1OC	-
COCCN1Cc2nc(Nc3ccc(F)c(Cl)c3)ccc2OCC1=O	-
Cc1ccc(CN2CC[C@H](c3nc4cc(C)ccc4o3)C2)cc1	-
O=C(c1ccn(C(F)F)n1)N1CCc2nc(-c3ccc(Cl)cc3)[nH]c2C1	-
Cn1cnc2ccc(Nc3cccc(F)c3)nc2c1=O	-
COc1ccccc1NC(=O)N1CC[C@H](c2nnc(-c3ccc(C)cc3)o2)C1	-
CCOC(=O)N1CCC(N2CCc3nc(-c4ccc(Cl)cc4)[nH]c3C2)C1 (stereo not given)	22µM
CN1C(=O)CO[C@H]2CN(c3ccc(C#N)cn3)C[C@H]21	35µM
CCOc1ccc(S(=O)(=O)Nc2nc3ccccc3nc2N2CCCC2)cc1	-
CN(c1ccccc1)c1cc(=O)c2ccnc(-c3ccccc3O)c2o1	-
COc1cccc(-c2nc(C3CC(=O)N(c4ccc(F)cc4)C3)no2)c1 (stereo not given)	-
CCc1ccc(CN(C)CC(=O)Nc2ccc(C(F)(F)F)cc2)cc1	-
CCN(CC)CCNCc1sccc1C	-
COC1CCOC2(CCN(C(=O)c3ccco3)CC2)C1 (stereo not given)	-
Cc1cc(C)cc(-n2nnnc2SCc2nc3ccsc3c(=O)[nH]2)c1	-
CCN1C(=O)C2CC3(CCN(C(=O)c4nn(C)c5ccccc45)CC3)CN2C1=O (stereo not given)	-
Cc1cc(COc2ccc(C(=O)c3ccc(Cl)cc3)cc2)no1	-
COc1ccc(-c2ncc(CN3CCOC(c4cccnc4)C3)cn2)cc1 (stereo not given)	22.4µM
CC(OC(=O)c1ccc2c(c1)NC(=O)CS2)C(=O)NC1CCCC1 (stereo not given)	-
COc1ccccc1CNC(=O)c1cc2n(n1)CC(c1ccc3c(c1)OCO3)OC2 (stereo not given)	25.1µM
Cc1ccccc1S(=O)(=O)Cc1ccc(C(=O)NCCN2CCCC2)o1	-
C[C@@H]1C(=O)O[C@H]2[C@H]1CC[C@@]1(C)Cc3sc(NC(=O)CCC(=O)O)nc3[C@@H](C)[C@H]21	-
COc1ccc(Cl)cc1NC(=O)Cn1c(=O)c(-c2noc(C)n2)c2n(c1=O)CCCC2	-
COc1ccc(-c2nnc(C[C@@H]3C[C@@H](C(C)C)[C@H](CNCc4ccco4)C=C3C)o2)cc1	-
SMILES	KDM5B inh
Cn1cccc1C(=O)N1CC(Oc2ccc(-c3nc(-c4ccccc4)no3)cc2)C1	28µM
CCc1ccccc1NC(=O)c1cc2c(Cl)nc3ccccc3c2s1	-
C[S+](=O)([O-])Nc1cccc(-c2nc(N3CCOCC3)cc3c2CN(CC2CC2)C3=O)c1	28.2µM
COCc1nc2c(NC(=O)CC3CCCCC3)cccn2n1	-
CCOc1ccccc1NC(=O)Cn1ccn2nc(-c3ccccc3)c(CO)c2c1=O	-
COc1ccc(Br)cc1CNC12CC3CC(CC(C3)C1)C2	-
CNC(=O)NC(=O)C(C)n1nc(C(=O)O)c2ccccc2c1=O (stereo not given)	-
CC(C)CNC(=O)C(Cc1ccccc1)NC(=O)c1ccccc1 (stereo not given)	-
CC(Cc1ccc(Br)cc1)NC(=O)C1CCCC1 (stereo not given)	-
Cn1nc(C(=O)NCc2ccccc2Cl)c2ccccc2c1=O	-
COc1cccc(-c2cc3c(=O)n(CCNC(=O)c4ccccn4)ccn3n2)c1	31.6µM
Cc1csc(Nc2ccc3c(n2)CN(CCOc2ccccc2)C(=O)CO3)n1	-
N#Cc1cccc(C(=O)N2CCCCCCNC(=O)[C@@H]3C[C@@H](c4nc(Cc5ccccc5)no4)C[C@@H]32)c1	-
CCc1noc(-c2cn(C3CCN(C(=O)c4cc(F)ccc4F)CC3)nn2)n1	-
COc1ccc(CC(=O)N2CCc3nc(C4CC4)nc(-c4ccc(Cl)cc4)c3C2)cc1	-
CCc1cccc(NC(=O)Cn2c(N(C)Cc3ccccc3)nc(C)cc2=O)c1	25.1µM
Cc1nnn2c(C(=O)NCc3ccc(Cl)cc3)cccc12	35.5µM
COC(=O)c1ccc(NC(=O)C2=C(c3ccccc3)S(=O)(=O)CCO2)cc1	-
COc1ccc(C(=O)N2CCC(N3C(=O)C(OC)C34CCOCC4)CC2)c(OC)c1 (stereo not given)	-
Cc1ccc(CN2Cc3[nH]cnc3C[C@H]2C(=O)N2CCC(Cc3ccccc3)CC2)cc1	-
CCOc1ccccc1C(=O)N[C@@H]1CN(Cc2cccnc2)C[C@H]1CN(C)C	-
Nc1nnnn1Cc1nnc(SCc2cccc(Cl)c2)n1-c1ccccc1	-
Cc1cc(CNC(=O)c2cc(C)nc3ccccc23)c2ccccc2n1	-
COC(=O)[C@@H]1Cc2nc[nH]c2CN1Cc1ccc(C(=O)O)cc1	39.8µM
O=C(Nc1cccc(F)c1)c1ccc(Cn2ccn3nc4c(c3c2=O)CCCC4)cc1	25µM
Cn1cc([C@@H](NC(=O)c2cc(=O)n(-c3ccccc3)[nH]2)C2CC(O)C2)cn1 (stereo not given in full)	-
